# Measured values reported in PubChem BioAssay (NCI).
# This is part of a sample that, as a whole, favours compounds with a hit. Of some 83,000 tested, about 20% had one in any assay.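 Single-dose data. Exposure time 48 hours. Values below 10 considered active.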 Unmarked numbers belong to inactive results. The source made the active and inactive calls.
# How the values were obtained:
# Experiment in all cases: NCI-60 one-dose screen, 48 h (100 = growth as untreated, 0 = no growth, -100 = all killed)
# Details in all cases: 10 µM unless noted
# DU-145 prostate = system: DU-145 prostate
# K-562 leukemia = system: K-562 leukemia
# MALME-3M melanoma = system: MALME-3M melanoma
# MDA-MB-231 breast = system: MDA-MB-231 breast
# RXF 393 renal = system: RXF 393 renal
# SF-268 CNS = system: SF-268 CNS
# SF-295 CNS = system: SF-295 CNS
# SF-539 CNS = system: SF-539 CNS
# UACC-257 melanoma = system: UACC-257 melanoma
# M14 melanoma = system: M14 melanoma
# HCT-15 colon = system: HCT-15 colon
# HT29 colon = system: HT29 colon
# SNB-75 CNS = system: SNB-75 CNS
# SNB-19 CNS = system: SNB-19 CNS
# U251 CNS = system: U251 CNS
# PC-3 prostate = system: PC-3 prostate
# SK-MEL-5 melanoma = system: SK-MEL-5 melanoma
# UACC-62 melanoma = system: UACC-62 melanoma
# LOX IMVI melanoma = system: LOX IMVI melanoma
# SK-MEL-28 melanoma = system: SK-MEL-28 melanoma
Structure (SMILES),growth (DU-145 prostate),growth (K-562 leukemia),growth (MALME-3M melanoma),growth (MDA-MB-231 breast),growth (RXF 393 renal),growth (SF-268 CNS),growth (SF-295 CNS),growth (SF-539 CNS),growth (UACC-257 melanoma),growth (M14 melanoma),growth (HCT-15 colon),growth (HT29 colon),growth (SNB-75 CNS),growth (SNB-19 CNS),growth (U251 CNS),growth (PC-3 prostate),growth (SK-MEL-5 melanoma),growth (UACC-62 melanoma),growth (LOX IMVI melanoma),growth (SK-MEL-28 melanoma)
CCCCNC(=O)Oc1ccc2c(=O)c3sc4c(=O)c5ccccc5c(=O)c4c3c(=O)c2c1,-98.5% (active),-34.3% (active),-98% (active),-22.2% (active),-87.1% (active),-48.1% (active),-98.1% (active),-96.6% (active),-95.7% (active),-77.6% (active),-84% (active),-41.6% (active),-98.3% (active),-93.6% (active),-73% (active),-15.5% (active),-96.9% (active),-75% (active),-72.9% (active),-73.3% (active)
COc1cc(C2CC(c3cc(OC)c(OCCCOc4ccc(-n5c(/C=C/c6ccccc6)nc6ccccc6c5=O)cc4)c(OC)c3)=NO2)cc(OC)c1OC (stereo not given),120%,78.7%,143%,110%,116%,107%,81%,108%,106%,127%,84.7%,104%,86.9%,110%,103%,79.4%,95.6%,82.6%,94.6%,104%
CCc1ccccc1-n1c(N)c(C#N)c(-c2ccc(N(C)C)cc2)c(C#N)c1=O,103%,89.3%,91%,91.3%,89.6%,95.6%,98.3%,90.2%,101%,101%,97.7%,101%,88.3%,101%,91.1%,82.6%,86.5%,88%,92.7%,100%
COc1ccc2[nH]c(O)c(/C=c3/cc4c(c(-c5ccc(F)c(OC)c5)n3)=Nc3ccccc3-4)c2c1,30.3%,0.38% (active),-55.6% (active),-47.5% (active),-75.2% (active),30.3%,104%,64.3%,103%,-8.58% (active),-24% (active),-78.5% (active),92.1%,47.6%,-70.1% (active),68.7%,57.2%,79.8%,-17.2% (active),-51.2% (active)
COc1cccc(-c2nc3sccn3c2-c2ccnc(NCCNS(=O)(=O)c3cccc(F)c3)c2)c1,29.7%,19%,46.6%,64.6%,39.9%,37.8%,15.5%,70.7%,44.6%,33.3%,25.1%,27.9%,27.4%,59.2%,45.4%,14.1%,2.05% (active),-17.9% (active),32.7%,56.1%
O=C1c2cccc(NCCN=Cc3cc([N+](=O)[O-])ccc3O)c2C(=O)c2c(NCCN=Cc3cc([N+](=O)[O-])ccc3O)cccc21,67%,28.6%,85.1%,58.9%,74.5%,40%,73%,70.8%,104%,102%,82%,37.1%,65.9%,50.4%,44.5%,50%,92.1%,90.2%,58.6%,102%
Cc1ccc(S(=O)(=O)N/N=C\c2cc(Cl)ccc2O)cc1,92.1%,82%,95.3%,93.8%,91%,94.7%,92.1%,76.6%,107%,96.2%,81.8%,103%,88.5%,86.2%,90.4%,93.6%,99.6%,106%,88.3%,98.3%
O=C(c1ccccc1)c1c(/C=C/c2ccccc2)nc2ccccc2c1/C=C/c1ccc(Br)cc1,105%,97.3%,106%,100%,104%,91.6%,101%,106%,99.8%,96.8%,108%,102%,83.1%,88.9%,95.9%,90.2%,101%,82%,90.6%,108%
CCCCCS(=O)(=O)Nc1ccc(C(=O)O)cc1,103%,104%,98.2%,106%,114%,101%,110%,102%,95%,101%,109%,97.2%,92.3%,106%,92.8%,102%,100%,98.8%,99.9%,111%
N#CC1=C(c2ccc(Br)cc2)NC(SCC(=O)c2ccc(Br)cc2)NC1=O (stereo not given),108%,91.1%,105%,105%,108%,98.9%,101%,96.2%,103%,100%,103%,105%,98.7%,110%,108%,92.4%,110%,109%,106%,111%
CCCCCCCCCCCCCCCCCCOc1ccc(CC(=O)OCC[N+]2(C)CCCC2)cc1,106%,92.2%,117%,111%,101%,104%,90.6%,99.7%,107%,97.9%,97.8%,98.6%,106%,90.8%,85.8%,99.9%,103%,96.2%,42.5%,106%
N=C1C(c2nc(-c3ccc(Br)cc3)cs2)=C(O)CN1CC1CCCO1 (stereo not given),69.7%,64.1%,112%,90.9%,83%,87.9%,91.5%,81.4%,84.3%,91.5%,89.5%,97.5%,78.5%,87.4%,74.9%,7.86% (active),102%,105%,60.7%,107%
Cc1ccc(-c2cc(-c3ccccc3C)[nH]c(=O)c2C#N)s1,104%,85.6%,111%,84.8%,92%,95.8%,99.2%,91.5%,107%,109%,90.5%,122%,71.6%,88.5%,91.2%,85.6%,89.8%,75.5%,82.8%,110%
CC(=O)N1N=C(c2ccc(Nc3nc(Nc4ccc(F)cc4)nc(Nc4ccc(F)cc4)n3)cc2)CC1c1cccc([N+](=O)[O-])c1 (stereo not given),106%,76.7%,91.3%,84.6%,81.4%,103%,482%,92.9%,115%,94.1%,91.7%,48.5%,21.8%,92.5%,86.7%,70.9%,78.8%,92.6%,87.9%,74.4%
CN(C)c1ccc(/C=C/C(=O)c2cccc(Nc3nc(Nc4ccccc4)nc(Nc4ccccc4)n3)c2)cc1,99.4%,67.7%,88.2%,81.8%,77.5%,97.2%,129%,87.9%,110%,91.5%,80.5%,53.8%,5.3% (active),99.1%,91.5%,81.7%,69.5%,91.2%,88.7%,75%
Cc1ccccc1NC(=O)N/C(N)=N/c1nc(C)c(C)s1,11.2%,9.17% (active),57.1%,50.9%,0.637% (active),59.5%,8.66% (active),-26% (active),67.8%,24%,26.4%,16.6%,-33.2% (active),39.9%,21.3%,30.6%,40.5%,42.7%,37.8%,60.7%
Cc1cc(=O)[nH]c(N=Nc2c(O)[nH]c3ccccc23)n1,117%,116%,127%,97.2%,117%,105%,114%,105%,112%,100%,109%,106%,105%,103%,103%,97.9%,103%,106%,99.8%,111%
c1csc(-c2c3ccc(=[N+]4CCCCC4)cc-3oc3cc(N4CCCCC4)ccc23)c1,-96.6% (active),-29.5% (active),-58.8% (active),-50.9% (active),-97% (active),-88.8% (active),-53.7% (active),-91.3% (active),-69.8% (active),-87.8% (active),-70% (active),-74.2% (active),-47.4% (active),-87.6% (active),-71.7% (active),-65.7% (active),-90.5% (active),-76.1% (active),-76.2% (active),-66.4% (active)
COc1ccc(-c2nc3c(N)c(CO)c(C)nc3o2)cc1,102%,91.5%,96.7%,111%,96%,94.9%,99.1%,93.9%,101%,106%,102%,97.7%,98.9%,111%,96.5%,103%,95.3%,97.7%,93.5%,106%
CCOc1ccccc1-c1cc(-c2cccs2)c(C#N)c(=O)[nH]1,111%,48.6%,84.9%,89%,79.6%,92.5%,93.6%,87.3%,101%,85.1%,56.8%,120%,45.8%,86.1%,88.6%,84.5%,85.8%,63.7%,86.6%,94.6%
O=C(NCCCNc1cc(-c2cn(-c3ccccc3)nc2-c2cccc(O)c2)ccn1)c1ccc(F)cc1,48.4%,0.281% (active),-12.1% (active),-13.6% (active),15.9%,31.3%,-4.5% (active),13.9%,-51.7% (active),-41.8% (active),-4.32% (active),0.339% (active),10.9%,54.2%,15.6%,12.6%,-24.8% (active),-1.62% (active),21.5%,-34.8% (active)
CC1=C(SCCC(=O)OC(C[Se]C2=C(C)C(=O)c3ccccc3C2=O)C(=O)NCCCCCC(=O)OCc2ccccc2)C(=O)c2ccccc2C1=O (stereo not given),39.1%,21.6%,45.6%,59%,57.8%,48.8%,-7.98% (active),9.31% (active),45.4%,-1.57% (active),56.5%,25.9%,55.5%,38.6%,22.9%,11.4%,8.74% (active),65.2%,39.7%,53.6%
CC(=O)O[C@]1(C(C)=O)CCC2C3C[C@H](C)C4=CC(=O)CC[C@]4(C)C3CC[C@@]21C (stereo not given in full),117%,96%,82.8%,71%,119%,108%,95.7%,94.1%,107%,89%,92.3%,87.7%,96%,96.4%,104%,68.4%,81.8%,79.3%,95.7%,108%
O=c1[nH]c2ccccc2n1C1CCN(CCOc2ccccc2)CC1,73.4%,11.4%,99.9%,91.3%,28%,92.8%,76.9%,106%,95.1%,97%,85.1%,99.4%,80.5%,93.3%,88.9%,58.9%,95.6%,86%,95.2%,102%
C=C1C(=O)O[C@H]2[C@H]1CC/C(COC(=O)C(=O)c1c[nH]c3ccc(OC)cc13)=C\CC[C@@]1(C)O[C@@H]21,-89.8% (active),-7.42% (active),-71.4% (active),-64.8% (active),-93.1% (active),-53.2% (active),33.1%,-97.4% (active),-93.9% (active),-79.1% (active),-49.8% (active),-69.7% (active),-88.4% (active),-17.6% (active),-97.8% (active),-70% (active),-96.6% (active),-76.6% (active),-77.4% (active),-75.3% (active)
COc1cc(C(=O)/C=C/c2c(C(F)(F)F)nc3sccn23)cc(OC)c1OC,10.7%,-16.1% (active),78.6%,29.1%,-55.7% (active),16.1%,-2.07% (active),-59.1% (active),13.4%,-39.2% (active),-62.2% (active),-11.8% (active),29.8%,20.7%,4.46% (active),16.4%,5.95% (active),-13.8% (active),-57.9% (active),-18.4% (active)
Cc1ccc(S(=O)(=O)Oc2cc(OS(=O)(=O)c3ccc(C)cc3)cc(OS(=O)(=O)c3ccc(C)cc3)c2)cc1,108%,94.4%,133%,92.2%,99.6%,99%,86.9%,95%,104%,108%,98.1%,98.7%,95.4%,104%,108%,86.9%,94.4%,86.1%,98.1%,112%
CCOC(CN=Cc1cc(C)c2[nH]c3ccccc3c2c1C)OCC,101%,95.1%,124%,108%,102%,92.5%,92.4%,100%,90.3%,94.4%,97.8%,108%,88.9%,91.9%,89.5%,101%,105%,71.3%,96.3%,103%
